The panel holds about 83,000 compounds, 20% with a hit somewhere; the sample as a whole holds those more often.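 Each cell line was grown in a 96-well plate and treated with one concentration of compound for 48 hours. Values below 10 were considered active.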 Unmarked numbers belong to inactive results. Activity calls are given as the source filed them.
These molecules were tested on SR leukemia (assay: NCI-60 one-dose screen, 48 h (100 = growth as untreated, 0 = no growth, -100 = all killed)). Conditions: 10 µM unless noted.
`Cc1nn(-c2cccc(Cl)c2)c(C)c1N=Nc1ccc(Br)cc1` was tested, and the growth was 92.7%. With `O=C(N/N=C\c1cc(Br)ccc1O)c1ccncc1` the growth was 14.2%. With `CC(C)OC1OC(OC(C)C)C(OC(C)C)OC1OC(C)C` (stereo not given) the growth was 100%. `COc1ccc2c(c1)C1=NN(C(=O)CO)[C@H](c3ccc(OC(F)(F)F)cc3)[C@@H]1CC2` showed a growth of 69.2%. `Cn1c(-c2ccccc2)cc(=O)n1-c1ccccc1` gave a growth of 101%. For `CC(C)(C)c1ccc(C(=O)Nc2sc3cc(O)ccc3c2C(N)=O)cc1`, the growth was 33.7%. In the case of `O=C1N(Cc2ccccc2Cl)c2ccccc2C12NN=C(c1ccccc1)S2` (stereo not given), the growth is reported as 40%. Work on `CC(=O)c1ccc(N2C(=O)c3ccc(Oc4ccccc4)cc3C2=O)cc1` yielded a growth of 119%. With `CC1CCCN(CCCCOc2ccc(-c3ccc(C#N)cc3)cc2)C1` (stereo not given) the growth was 86.8%. With `CNC(=O)c1c(NC(=O)c2cccc(C(F)(F)F)c2)sc2c1CCC(=O)C2` the growth was 1.53% (active). Molecule `OC(COCc1ccccc1)COCc1ccccc1` has a growth of 89.2%. Molecule `CN1CCCN(CCNc2nccc(-c3c(-c4cccc(O)c4)nc4sccn34)n2)S1(=O)=O` has a growth of 13.9%. With `CC(=O)NC1C(O[C@H]2C[C@H]3[C@@H]4CC=C5C[C@@H](O)CC[C@]5(C)[C@H]4CC[C@]3(C)[C@H]2[C@H](C)C(=O)CCC(C)C)OCC(O)C1O` (stereo not given in full) the growth was 18.7%. In the case of `CN(C)c1nc(-c2cccs2)n2nc(-c3ccc(Cl)cc3)cc2n1`, the growth is reported as 58.7%. For `O=C1NN(C(=O)c2ccccc2)C(c2ccc(Cl)c(Cl)c2)=C/C1=C\c1ccccc1[N+](=O)[O-]`, the growth was 6.01% [6.75 µM] (active).
